Data from PubChem BioAssay AID1159580 (chemical genetic matrix, 2015).
Hit rate of the full screen: of about 5,500 compounds, about 2,000 (36%) were called active. Another 18% or so got no clear call; they are omitted. The list shows a part of the results. Unmarked numbers belong to inactive results. Cut-off read from the data, not from the text of the source: active = normalized growth mostly below about 0.91 (no sharp cut-off); inconclusive = no clear call, values can overlap the other calls; inactive = mostly above about 0.92.

Experiment: chemical genetic growth profiling, strain panel (AID 1159580);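 note: tested at 20 µM; growth read once vehicle control cultures reached saturation at 30 °C; 1 = growth at the plate median or of vehicle wells; lower values mean less growth of the strain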
Conditions: growth OD

Compound: CC(=O)Oc1c(Cl)c(C)c2c(c1Cl)OC(=O)c1c(C)c(Cl)c(OC(C)=O)c(Cl)c1O2
- normalized growth (S. cerevisiae deletion strains, locus YAL013W, strain DEP1, stronger effect = lower value): 0.895 (active)
- normalized growth (S. cerevisiae deletion strains, locus YBR021W, strain FUR4, stronger effect = lower value): 0.851 (active)
- normalized growth (S. cerevisiae deletion strains, locus YBR229C, strain ROT2, stronger effect = lower value): 1.02
- normalized growth (S. cerevisiae deletion strains, locus YCL029C, strain bik1, stronger effect = lower value): 0.853 (active)
- normalized growth (S. cerevisiae deletion strains, locus YDL035C, strain GPR1, stronger effect = lower value): 0.86
- normalized growth (S. cerevisiae deletion strains, locus YDL074C, strain BRE1, stronger effect = lower value): 0.79
- normalized growth (S. cerevisiae deletion strains, locus YDL101C, strain DUN1, stronger effect = lower value): 0.946
- normalized growth (S. cerevisiae deletion strains, locus YDL185W, strain tfp1, stronger effect = lower value): 1
- normalized growth (S. cerevisiae deletion strains, locus YDL192W, strain arf1, stronger effect = lower value): 0.825 (active)
- normalized growth (S. cerevisiae deletion strains, locus YDR101C, strain arx1, stronger effect = lower value): 0.883 (active)
- normalized growth (S. cerevisiae deletion strains, locus YDR162C, strain NBP2, stronger effect = lower value): 0.799 (active)
- normalized growth (S. cerevisiae deletion strains, locus YDR318W, strain mcm21, stronger effect = lower value): 0.946
- normalized growth (S. cerevisiae deletion strains, locus YDR388W, stronger effect = lower value): 0.932
- normalized growth (S. cerevisiae deletion strains, locus YDR502C, strain sam2, stronger effect = lower value): 0.878 (active)
- normalized growth (S. cerevisiae deletion strains, locus YEL061C, strain CIN8, stronger effect = lower value): 1.02
- normalized growth (S. cerevisiae deletion strains, locus YER110C, stronger effect = lower value): 0.992
- normalized growth (S. cerevisiae deletion strains, locus YER155C, strain BEM2, stronger effect = lower value): 0.91 (active)
- normalized growth (S. cerevisiae deletion strains, locus YER167W, strain BCK2, stronger effect = lower value): 0.985
- normalized growth (S. cerevisiae deletion strains, locus YGL078C, strain dbp3, stronger effect = lower value): 0.856 (active)
- normalized growth (S. cerevisiae deletion strains, locus YGL086W, strain mad1, stronger effect = lower value): 0.899 (active)
- normalized growth (S. cerevisiae deletion strains, locus YGL248W, strain PDE1, stronger effect = lower value): 0.926
- normalized growth (S. cerevisiae deletion strains, locus YGR135W, strain pre9, stronger effect = lower value): 0.912
- normalized growth (S. cerevisiae deletion strains, locus YGR229C, strain SMI1, stronger effect = lower value): 0.65 (active)
- normalized growth (S. cerevisiae deletion strains, locus YGR252W, strain gcn5, stronger effect = lower value): 0.693 (active)
- normalized growth (S. cerevisiae deletion strains, locus YHR030C, strain SLT2, stronger effect = lower value): 0.922
- normalized growth (S. cerevisiae deletion strains, locus YHR079C, strain IRE1 (second series), stronger effect = lower value): 1.01
- normalized growth (S. cerevisiae deletion strains, locus YHR094C, strain hxt1, stronger effect = lower value): 1.01
- normalized growth (S. cerevisiae deletion strains, locus YHR129C, strain ARP1, stronger effect = lower value): 0.925
- normalized growth (S. cerevisiae deletion strains, locus YHR200W, strain rpn10, stronger effect = lower value): 0.966
- normalized growth (S. cerevisiae deletion strains, locus YIL066C, strain RNR3, stronger effect = lower value): 0.965
- normalized growth (S. cerevisiae deletion strains, locus YIL073C, strain SPO22, stronger effect = lower value): 1.03
- normalized growth (S. cerevisiae deletion strains, locus YIL125W, strain kgd1, stronger effect = lower value): 1.02
- normalized growth (S. cerevisiae deletion strains, locus YIR030C, strain dcg1, stronger effect = lower value): 0.934
- normalized growth (S. cerevisiae deletion strains, locus YJL095W, strain BCK1, stronger effect = lower value): 0.802
- normalized growth (S. cerevisiae deletion strains, locus YJL134W, strain LCB3, stronger effect = lower value): 1.04
- normalized growth (S. cerevisiae deletion strains, locus YJL168C, strain set2, stronger effect = lower value): 1.01
- normalized growth (S. cerevisiae deletion strains, locus YJL187C, strain SWE1 (second series), stronger effect = lower value): 0.913
- normalized growth (S. cerevisiae deletion strains, locus YJR043C, strain POL32, stronger effect = lower value): 0.921
- normalized growth (S. cerevisiae deletion strains, locus YKL009W, strain mrt4, stronger effect = lower value): 0.678 (active)
- normalized growth (S. cerevisiae deletion strains, locus YKL085W, strain MDH1 (second series), stronger effect = lower value): 1.39 [resistant] (active)
- normalized growth (S. cerevisiae deletion strains, locus YKL085W, strain MDH1, stronger effect = lower value): 1.39 [resistant] (active)
- normalized growth (S. cerevisiae deletion strains, locus YKR001C, strain vps1, stronger effect = lower value): 0.682 (active)
- normalized growth (S. cerevisiae deletion strains, locus YLR039C, strain RIC1, stronger effect = lower value): 0.715
- normalized growth (S. cerevisiae deletion strains, locus YLR058C, strain SHM2, stronger effect = lower value): 0.967
- normalized growth (S. cerevisiae deletion strains, locus YLR102C, strain apc9, stronger effect = lower value): 1.01
- normalized growth (S. cerevisiae deletion strains, locus YLR262C, strain YPT6, stronger effect = lower value): 0.642
- normalized growth (S. cerevisiae deletion strains, locus YLR268W, strain sec22, stronger effect = lower value): 0.847 (active)
- normalized growth (S. cerevisiae deletion strains, locus YLR330W, strain CHS5, stronger effect = lower value): 0.922
- normalized growth (S. cerevisiae deletion strains, locus YLR342W, strain FKS1 (second series), stronger effect = lower value): 0.828
- normalized growth (S. cerevisiae deletion strains, locus YLR371W, strain rom2, stronger effect = lower value): 1.01
- normalized growth (S. cerevisiae deletion strains, locus YLR418C, strain cdc73, stronger effect = lower value): 0.756 (active)
- normalized growth (S. cerevisiae deletion strains, locus YML016C, strain PPZ1, stronger effect = lower value): 1.02
- normalized growth (S. cerevisiae deletion strains, locus YML032C, strain rad52, stronger effect = lower value): 0.853 (active)
- normalized growth (S. cerevisiae deletion strains, locus YML124C, strain tub3, stronger effect = lower value): 1.02
- normalized growth (S. cerevisiae deletion strains, locus YMR078C, strain ctf18, stronger effect = lower value): 0.985
- normalized growth (S. cerevisiae deletion strains, locus YMR223W, strain ubp8, stronger effect = lower value): 0.886 (active)
- normalized growth (S. cerevisiae deletion strains, locus YMR307W, strain GAS1, stronger effect = lower value): 0.613
- normalized growth (S. cerevisiae deletion strains, locus YNL067W, strain RPL9B, stronger effect = lower value): 0.846 (active)
- normalized growth (S. cerevisiae deletion strains, locus YNL153C, strain GIM3, stronger effect = lower value): 0.858 (active)
- normalized growth (S. cerevisiae deletion strains, locus YNL233W, strain BNI4, stronger effect = lower value): 0.934
- normalized growth (S. cerevisiae deletion strains, locus YNL250W, strain rad50, stronger effect = lower value): 0.98
- normalized growth (S. cerevisiae deletion strains, locus YNL271C, strain bni1, stronger effect = lower value): 0.993
- normalized growth (S. cerevisiae deletion strains, locus YNL298W, strain CLA4, stronger effect = lower value): 0.866 (active)
- normalized growth (S. cerevisiae deletion strains, locus YNL307C, strain MCK1, stronger effect = lower value): 0.771 (active)
- normalized growth (S. cerevisiae deletion strains, locus YNL322C, strain KRE1, stronger effect = lower value): 1.02
- normalized growth (S. cerevisiae deletion strains, locus YNR052C, strain pop2, stronger effect = lower value): 0.754 (active)
- normalized growth (S. cerevisiae deletion strains, locus YOL006C, strain TOP1, stronger effect = lower value): 0.734
- normalized growth (S. cerevisiae deletion strains, locus YOL012C, strain htz1): 1.44
- normalized growth (S. cerevisiae deletion strains, locus YOL147C, strain pex11, stronger effect = lower value): 0.916 (active)
- normalized growth (S. cerevisiae deletion strains, locus YOR061W, strain CKA2, stronger effect = lower value): 0.988
- normalized growth (S. cerevisiae deletion strains, locus YOR069W, strain VPS5, stronger effect = lower value): 0.972
- normalized growth (S. cerevisiae deletion strains, locus YOR136W, strain idh2, stronger effect = lower value): 0.976
- normalized growth (S. cerevisiae deletion strains, locus YOR144C, strain elg1, stronger effect = lower value): 0.903 (active)
- normalized growth (S. cerevisiae deletion strains, locus YOR184W, strain ser1, stronger effect = lower value): 0.652 (active)
- normalized growth (S. cerevisiae deletion strains, locus YOR316C, strain cot1, stronger effect = lower value): 1.01
- normalized growth (S. cerevisiae deletion strains, locus YPR119W, strain clb2, stronger effect = lower value): 1.01
- normalized growth (S. cerevisiae deletion strains, locus YPR141C, strain kar3, stronger effect = lower value): 1.07
- normalized growth (S. cerevisiae deletion strains, locus YPR163C, strain tif3, stronger effect = lower value): 0.736 (active)
- normalized growth (S. cerevisiae deletion strains, locus YPR167C, strain met16, stronger effect = lower value): 0.942
- normalized growth (S. cerevisiae deletion strains, strain wtn01, stronger effect = lower value): 0.856 (active)
- normalized growth (S. cerevisiae strains, strain wild type, stronger effect = lower value): 0.977
